# NadD block = NadD (S. aureus) enzyme inhibition. purified NadD enzyme, colorimetric absorbance read-out. inhibition, % at 20 µM. hit rate 0.78% among 360,000; in the data active means inhibition above about 26%
# SMARCA2 act = SMARCA2 function activation, primary screen; activation, % at 9.1 µM; AID 652017; hit rate 1% among 370,000; MG213 cells, MMTV-luciferase reporter, dexamethasone, overnight; in the data active means activation above about 7.8%;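 further: 0% = vehicle wells and 100% = reference activator wells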
# SKN-1 inh = inhibitors of C. elegans SKN-1; C. elegans VP596 Pgst-4::GFP/RFP ratio, acrylamide-induced, 24 h; hit rate 0.49% among 360,000; AID 624304; inhibition, % at 21.8 µM;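 active means interference check ratio from 0.5 to 1.5 plus GFP to RFP signal ratio inhibition reaching or exceeding a fixed threshold, cut at about 30% in these data, passing the limit was not always enough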
# esBAF inh = inhibitors of esBAF chromatin remodeling in mouse ES cells. Bmi1-luciferase knock-in reporter, 24 h; 100% = twice the neutral-well signal. reporter increase, % at 12.5 µM. hit rate 2% among 350,000; in the data active means activation above about 40%;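 further: 0% = median of the plate's neutral control wells and 100% = double that signal; a rise in the Bmi1 reporter signal indicates esBAF inhibition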
# Vif inh = inhibitors of HIV Vif; HEK293T cells, Vif self-association by quenched fluorescence, imaging, 24 h; inhibition, % at 7.49 µM; hit rate 0.35% among 340,000; AID 602346; in the data active means inhibition above about 50%, passing the limit was not always enough
# GRIN3A LBD mod = modulates the human NR3A ligand-binding domain; Tm shift relative to glycine control, % at 25 µM; NR3A LBD differential scanning fluorimetry, Tm shift; 0% = protein alone, 100% = glycine-bound protein; hit rate 2.5% among 340,000;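 active means melting temperature shift of at least 10% of the positive control shift, at one fixed dose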
# SMARCA2 act conf = SMARCA2 activation, confirmation screen; shares compounds with SMARCA2 act; MG213 cells, MMTV-luciferase with dexamethasone, luminescence, overnight; MG213 cells expressing E1A, Rb sequestered; DMSO wells 0%, reference activator 100%; activation, % at 9.1 µM; hit rate 30% among 3,500; AID 652260;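 active means activation above its plate's cutoff, the mean activation of tested wells plus 3 SD, cut at about 7.9% in these data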
# GAL4-VP16 Luc = counter-screen for SMARCA2 activators: GAL4-VP16 luciferase reporter activation; hit rate 41% among 3,500; shares compounds with SMARCA2 act; HEK293 GAL4-VP16 pG5luc reporter, luciferase luminescence; scaled: DMSO wells 0%, SAHA wells 100%; activation, % at 9.1 µM;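 active means activation above the solvent-only control well mean plus 3 SD, averaged across control plates, cut at about 5.2% in these data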
# Active calls of the source: *; nt = no result shown. Rows were chosen to be rich in hits. Some 5.2% of all compounds tested hit in one or more screens of this group.
SMILES,NadD block,SMARCA2 act,SKN-1 inh,esBAF inh,Vif inh,GRIN3A LBD mod,SMARCA2 act conf,GAL4-VP16 Luc
CN(C(=O)Oc1ccc(C(=O)c2ccc(Cl)cc2)cc1)c1ccccc1,-2,1,6,nt,-4,1,nt,nt
CS(=O)(=O)c1ccc(C2=C(CNC(=O)c3cccnc3)[C@H]3CC[C@@H](C2)N3Cc2ccccc2)cc1,2,13*,-10,-1,1,nt,-3,0
COC(=O)[C@H]1[C@H](CO)[C@H]2Cn3c(ccc(C4=CCCCC4)c3=O)[C@@H]1N2CC1CC1,nt,nt,nt,-1,nt,nt,nt,nt
COc1cc(N2CCOCC2)ccc1/C=C1\C(=O)NC(=O)N(Cc2cccs2)C1=O,16,-1,27,nt,6,2,nt,nt
CN(C)c1ccccc1,-6,2,8,-1,-2,nt,nt,nt
COC(=O)C1=C(C(=O)OC)SC2(S1)C(C(=O)OC)=C(C(=O)OC)Sc1c2ssc1=O,1,62*,-22,nt,9,25*,-10,8.4*
Fc1ccc2nc(-c3ccc(CN4CCC(n5nnc6ccccc65)CC4)cc3)c(-c3ccccc3)nc2c1,nt,-2,nt,nt,nt,nt,nt,nt
CN(C)C(=O)Oc1ccc(OC(=O)c2ccccc2)cc1,4,11*,10,nt,1,1,8.2*,-1
S=P1(Oc2ccccc2)Nc2ccccc2N1,-4,12*,-7,2,-1,1,5,3
CC(Cc1ccccc1)/[N+]([O-])=C\c1ccc(C(F)(F)F)cc1 (centres undefined),-7,9.2*,8,76*,0,-2,11*,6.3*
C[C@]12CCC(=O)C(O)=C1CC[C@@H]1[C@@H]2CC[C@]2(C)C(=O)CC[C@@H]12,-2,1,3,0,-8,12*,nt,nt
Nc1c(C(=O)NCc2ccco2)c2nc3ccccc3nc2n1CCN1CCCCC1,22,8.8*,25,7,-3,nt,4,-1
O=[N+]([O-])c1ccc(N(CCO)CCO)c2c1no[n+]2[O-],-5,15*,47*,-18,61*,nt,13*,1
O=C1CC=C2C3CC4N(CCC45c4ccccc4N1C25)CC3=CCO (centres undefined),-3,-4,12,-2,-9,1,nt,nt
N#Cc1c(Br)n(C2OC(CO)C(O)C2O)c2ncnc(N)c12 (centres undefined),0,63*,18,nt,-2,-3,52*,-1
COC(=O)[C@@H]1[C@@H](CO)[C@@H]2Cn3c(ccc(-c4cccnc4)c3=O)[C@H]1N2S(=O)(=O)c1ccccc1C,nt,nt,nt,1,nt,nt,nt,nt

# Bioassay records as filed in PubChem BioAssay.
